# Results: article PMC11006913
# Positions count from the first letter of the chain named.
# Key:
# Test in all cases: PBM; 200 nM protein, PBS
# Conditions in all cases: dsDNA, one strand shown
# [1] = biological target: NKX2-5 (Homo sapiens, UniProt P52952 125-210, R139K)
# [2] = biological target: T1, NKX2-4 (Homo sapiens, UniProt Q9H2Z4 175-261, P217L)
# T1 sequence: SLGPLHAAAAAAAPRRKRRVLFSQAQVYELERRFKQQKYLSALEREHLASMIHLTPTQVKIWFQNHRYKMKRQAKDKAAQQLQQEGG
# [3] = biological target: T2, NKX2-4 (Homo sapiens, UniProt Q9H2Z4 175-261, T231S)
# T2 sequence: T1 sequence with L43P, T57S
# [4] = biological target: T3, NKX2-4 (Homo sapiens, UniProt Q9H2Z4 175-261)
# T3 sequence: T1 sequence with L43P
# [5] = biological target: T4, NKX2-4 (Homo sapiens, UniProt Q9H2Z4 175-261, R246Q)
# T4 sequence: T1 sequence with L43P, R72Q
# [6] = biological target: NKX3-2 (Homo sapiens, UniProt P78367 192-278, P234S)
# [7] = biological target: NKX2-5 (Homo sapiens, UniProt P52952 125-210)
# [8] = biological target: NKX3-2 (Homo sapiens, UniProt P78367 192-278)
# [9] = biological target: SHOX (Homo sapiens, UniProt O15266 103-189)
# [10] = biological target: T5, VENTX (Homo sapiens, UniProt O95231 78-163, R121Q)
# T5 sequence: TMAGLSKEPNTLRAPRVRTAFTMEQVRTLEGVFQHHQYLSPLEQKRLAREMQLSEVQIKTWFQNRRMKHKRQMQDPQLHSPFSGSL
# [11] = biological target: T6, VENTX (Homo sapiens, UniProt O95231 78-163, Y115F)
# T6 sequence: T5 sequence with Y38F, Q44R
# [12] = biological target: ALX1 (Homo sapiens, UniProt Q15699 118-204, L144V)
# [13] = biological target: ALX1 (Homo sapiens, UniProt Q15699 118-204, L144R)
# [14] = biological target: ALX1 (Homo sapiens, UniProt Q15699 118-204)
# [15] = biological target: T7, NKX2-6 (Homo sapiens, UniProt A6NCS4 118-204, R150C)
# T7 sequence: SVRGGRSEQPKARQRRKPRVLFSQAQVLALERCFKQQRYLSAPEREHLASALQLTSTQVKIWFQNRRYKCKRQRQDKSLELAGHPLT
# [16] = biological target: T8, NKX2-6 (Homo sapiens, UniProt A6NCS4 118-204)
# T8 sequence: T7 sequence with C33R
# [17] = biological target: T9, NKX2-6 (Homo sapiens, UniProt A6NCS4 118-204, F151L)
# T9 sequence: T7 sequence with C33R, F34L
# [18] = biological target: HOXB4 (Homo sapiens, UniProt P17483 148-234)
# [19] = biological target: HOXB4 (Homo sapiens, UniProt P17483 148-234, V174I)
# Chain of HOXB4 (Homo sapiens, UniProt P17483 148-234, V174I) (P17483 148-234 V174I): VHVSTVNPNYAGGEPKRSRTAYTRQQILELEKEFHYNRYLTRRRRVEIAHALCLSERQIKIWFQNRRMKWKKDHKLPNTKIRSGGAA
# Chain of NKX3-2 (Homo sapiens, UniProt P78367 192-278) (P78367 192-278): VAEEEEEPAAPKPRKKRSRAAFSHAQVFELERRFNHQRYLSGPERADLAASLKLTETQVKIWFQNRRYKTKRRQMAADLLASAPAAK
# Chain of ALX1 (Homo sapiens, UniProt Q15699 118-204, L144V) (Q15699 118-204 L144V): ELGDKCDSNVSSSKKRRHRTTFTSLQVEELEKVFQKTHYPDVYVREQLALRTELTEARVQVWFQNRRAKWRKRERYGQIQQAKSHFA
# Chain of ALX1 (Homo sapiens, UniProt Q15699 118-204, L144R) (Q15699 118-204 L144R): as the sequence (Q15699 118-204 L144V) above, with V27R counted along it
# Chain of ALX1 (Homo sapiens, UniProt Q15699 118-204) (Q15699 118-204): as the sequence (Q15699 118-204 L144V) above, with V27L counted along it
# Chain of NKX2-5 (Homo sapiens, UniProt P52952 125-210) (P52952 125-210): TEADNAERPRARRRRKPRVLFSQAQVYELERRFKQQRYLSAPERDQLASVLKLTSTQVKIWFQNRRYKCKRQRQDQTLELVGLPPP
# Chain of NKX2-5 (Homo sapiens, UniProt P52952 125-210, R139K) (P52952 125-210 R139K): as the sequence (P52952 125-210) above, with R15K counted along it
# Chain of NKX3-2 (Homo sapiens, UniProt P78367 192-278, P234S) (P78367 192-278 P234S): as the sequence (P78367 192-278) above, with P43S counted along it
# Chain of HOXB4 (Homo sapiens, UniProt P17483 148-234) (P17483 148-234): as the sequence (P17483 148-234 V174I) above, with I27V counted along it
# Chain of SHOX (O15266 103-189): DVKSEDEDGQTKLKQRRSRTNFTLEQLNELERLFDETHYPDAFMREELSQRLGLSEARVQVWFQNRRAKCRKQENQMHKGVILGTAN
sequence,measurement,setting,value
CCGGAGCC,binding signal,[1],"8.82 upbm affinity estimate (log intensity, higher = more binding, comparable within an allelic series)"
same,binding signal,[2],"9.74 upbm affinity estimate (log intensity, higher = more binding, comparable within an allelic series)"
same,binding signal,[3],"9.52 upbm affinity estimate (log intensity, higher = more binding, comparable within an allelic series)"
same,binding signal,[4],"9.71 upbm affinity estimate (log intensity, higher = more binding, comparable within an allelic series)"
same,binding signal,[5],"9.5 upbm affinity estimate (log intensity, higher = more binding, comparable within an allelic series)"
same,binding signal,[6],"10.4 upbm affinity estimate (log intensity, higher = more binding, comparable within an allelic series)"
same,binding signal,[7],"8.87 upbm affinity estimate (log intensity, higher = more binding, comparable within an allelic series)"
same,binding signal,[8],"10.4 upbm affinity estimate (log intensity, higher = more binding, comparable within an allelic series)"
AATTAGCT,binding signal,[1],"10.5 upbm affinity estimate (log intensity, higher = more binding, comparable within an allelic series)"
same,binding signal,[9],"11.7 upbm affinity estimate (log intensity, higher = more binding, comparable within an allelic series)"
same,binding signal,[10],"11.7 upbm affinity estimate (log intensity, higher = more binding, comparable within an allelic series)"
same,binding signal,[11],"11.4 upbm affinity estimate (log intensity, higher = more binding, comparable within an allelic series)"
same,binding signal,[12],"11.5 upbm affinity estimate (log intensity, higher = more binding, comparable within an allelic series)"
same,binding signal,[13],"11.1 upbm affinity estimate (log intensity, higher = more binding, comparable within an allelic series)"
same,binding signal,[14],"12.1 upbm affinity estimate (log intensity, higher = more binding, comparable within an allelic series)"
same,binding signal,[7],"10.6 upbm affinity estimate (log intensity, higher = more binding, comparable within an allelic series)"
CTTAAGTA,binding signal,[1],"12.9 upbm affinity estimate (log intensity, higher = more binding, comparable within an allelic series)"
same,binding signal,[2],"12.6 upbm affinity estimate (log intensity, higher = more binding, comparable within an allelic series)"
same,binding signal,[3],"12.9 upbm affinity estimate (log intensity, higher = more binding, comparable within an allelic series)"
same,binding signal,[4],"12.5 upbm affinity estimate (log intensity, higher = more binding, comparable within an allelic series)"
same,binding signal,[15],"11.7 upbm affinity estimate (log intensity, higher = more binding, comparable within an allelic series)"
same,binding signal,[12],"9.02 upbm affinity estimate (log intensity, higher = more binding, comparable within an allelic series)"
same,binding signal,[16],"13.7 upbm affinity estimate (log intensity, higher = more binding, comparable within an allelic series)"
same,binding signal,[13],"8.85 upbm affinity estimate (log intensity, higher = more binding, comparable within an allelic series)"
same,binding signal,[5],"13.1 upbm affinity estimate (log intensity, higher = more binding, comparable within an allelic series)"
same,binding signal,[17],"10.9 upbm affinity estimate (log intensity, higher = more binding, comparable within an allelic series)"
same,binding signal,[14],"9.39 upbm affinity estimate (log intensity, higher = more binding, comparable within an allelic series)"
same,binding signal,[7],"12.8 upbm affinity estimate (log intensity, higher = more binding, comparable within an allelic series)"
ATTACGTA,binding signal,[1],"10.3 upbm affinity estimate (log intensity, higher = more binding, comparable within an allelic series)"
same,binding signal,[7],"10.3 upbm affinity estimate (log intensity, higher = more binding, comparable within an allelic series)"
CCGCGTCG,binding signal,[1],"9.03 upbm affinity estimate (log intensity, higher = more binding, comparable within an allelic series)"
same,binding signal,[18],"7.75 upbm affinity estimate (log intensity, higher = more binding, comparable within an allelic series)"
same,binding signal,[19],"7.36 upbm affinity estimate (log intensity, higher = more binding, comparable within an allelic series)"
same,binding signal,[7],"8.95 upbm affinity estimate (log intensity, higher = more binding, comparable within an allelic series)"
CACTTAGA,binding signal,[1],"12.6 upbm affinity estimate (log intensity, higher = more binding, comparable within an allelic series)"
same,binding signal,[15],"11.7 upbm affinity estimate (log intensity, higher = more binding, comparable within an allelic series)"
same,binding signal,[16],"13.6 upbm affinity estimate (log intensity, higher = more binding, comparable within an allelic series)"
same,binding signal,[17],"10.8 upbm affinity estimate (log intensity, higher = more binding, comparable within an allelic series)"
same,binding signal,[6],"12.6 upbm affinity estimate (log intensity, higher = more binding, comparable within an allelic series)"
same,binding signal,[7],"12.4 upbm affinity estimate (log intensity, higher = more binding, comparable within an allelic series)"
same,binding signal,[8],"12.8 upbm affinity estimate (log intensity, higher = more binding, comparable within an allelic series)"
ATCAAGTG,binding signal,[1],"12.8 upbm affinity estimate (log intensity, higher = more binding, comparable within an allelic series)"
same,binding signal,[18],"10.2 upbm affinity estimate (log intensity, higher = more binding, comparable within an allelic series)"
same,binding signal,[2],"12.6 upbm affinity estimate (log intensity, higher = more binding, comparable within an allelic series)"
same,binding signal,[3],"13 upbm affinity estimate (log intensity, higher = more binding, comparable within an allelic series)"
same,binding signal,[4],"12.4 upbm affinity estimate (log intensity, higher = more binding, comparable within an allelic series)"
same,binding signal,[19],"10.4 upbm affinity estimate (log intensity, higher = more binding, comparable within an allelic series)"
same,binding signal,[15],"12 upbm affinity estimate (log intensity, higher = more binding, comparable within an allelic series)"
same,binding signal,[16],"13.7 upbm affinity estimate (log intensity, higher = more binding, comparable within an allelic series)"
same,binding signal,[5],"13.1 upbm affinity estimate (log intensity, higher = more binding, comparable within an allelic series)"
same,binding signal,[17],"10.7 upbm affinity estimate (log intensity, higher = more binding, comparable within an allelic series)"
same,binding signal,[7],"12.6 upbm affinity estimate (log intensity, higher = more binding, comparable within an allelic series)"
AAGTACTC,binding signal,[1],"12.7 upbm affinity estimate (log intensity, higher = more binding, comparable within an allelic series)"
same,binding signal,[2],"12.7 upbm affinity estimate (log intensity, higher = more binding, comparable within an allelic series)"
same,binding signal,[3],"13.1 upbm affinity estimate (log intensity, higher = more binding, comparable within an allelic series)"
same,binding signal,[4],"12.6 upbm affinity estimate (log intensity, higher = more binding, comparable within an allelic series)"
same,binding signal,[15],"11.8 upbm affinity estimate (log intensity, higher = more binding, comparable within an allelic series)"
same,binding signal,[16],"13.6 upbm affinity estimate (log intensity, higher = more binding, comparable within an allelic series)"
same,binding signal,[5],"13.2 upbm affinity estimate (log intensity, higher = more binding, comparable within an allelic series)"
same,binding signal,[17],"10.8 upbm affinity estimate (log intensity, higher = more binding, comparable within an allelic series)"
same,binding signal,[6],"12.7 upbm affinity estimate (log intensity, higher = more binding, comparable within an allelic series)"
same,binding signal,[7],"12.6 upbm affinity estimate (log intensity, higher = more binding, comparable within an allelic series)"
same,binding signal,[8],"12.8 upbm affinity estimate (log intensity, higher = more binding, comparable within an allelic series)"
CCGGCGCG,binding signal,[1],"8.28 upbm affinity estimate (log intensity, higher = more binding, comparable within an allelic series)"
same,binding signal,[12],"6.28 upbm affinity estimate (log intensity, higher = more binding, comparable within an allelic series)"
same,binding signal,[13],"6.34 upbm affinity estimate (log intensity, higher = more binding, comparable within an allelic series)"
same,binding signal,[14],"6.04 upbm affinity estimate (log intensity, higher = more binding, comparable within an allelic series)"
same,binding signal,[7],"8.51 upbm affinity estimate (log intensity, higher = more binding, comparable within an allelic series)"
